The source of these data is the supplement of paper PMC12819154, “High-throughput peptide-centric local stability assay extends protein–ligand identification to membrane proteins, tissues and bacteria” (Nature Structural & Molecular Biology, 2025).

Chain of UniProt Q8R1Q8 (Q8R1Q8 whole entry): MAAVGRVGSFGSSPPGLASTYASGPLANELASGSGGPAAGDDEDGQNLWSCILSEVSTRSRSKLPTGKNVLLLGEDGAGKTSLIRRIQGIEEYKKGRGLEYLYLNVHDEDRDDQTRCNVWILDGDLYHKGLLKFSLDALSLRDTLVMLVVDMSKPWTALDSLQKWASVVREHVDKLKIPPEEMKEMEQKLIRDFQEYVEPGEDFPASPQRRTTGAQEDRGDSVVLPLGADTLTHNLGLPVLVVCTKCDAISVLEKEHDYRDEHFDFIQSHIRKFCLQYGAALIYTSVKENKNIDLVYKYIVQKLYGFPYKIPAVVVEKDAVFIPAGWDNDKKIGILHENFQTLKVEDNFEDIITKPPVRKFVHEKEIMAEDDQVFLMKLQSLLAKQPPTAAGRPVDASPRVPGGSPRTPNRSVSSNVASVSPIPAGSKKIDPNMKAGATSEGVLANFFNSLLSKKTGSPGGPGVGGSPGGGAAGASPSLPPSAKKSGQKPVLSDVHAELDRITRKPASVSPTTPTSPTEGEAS
Chain of UniProt Q9JM52 (Q9JM52 whole entry): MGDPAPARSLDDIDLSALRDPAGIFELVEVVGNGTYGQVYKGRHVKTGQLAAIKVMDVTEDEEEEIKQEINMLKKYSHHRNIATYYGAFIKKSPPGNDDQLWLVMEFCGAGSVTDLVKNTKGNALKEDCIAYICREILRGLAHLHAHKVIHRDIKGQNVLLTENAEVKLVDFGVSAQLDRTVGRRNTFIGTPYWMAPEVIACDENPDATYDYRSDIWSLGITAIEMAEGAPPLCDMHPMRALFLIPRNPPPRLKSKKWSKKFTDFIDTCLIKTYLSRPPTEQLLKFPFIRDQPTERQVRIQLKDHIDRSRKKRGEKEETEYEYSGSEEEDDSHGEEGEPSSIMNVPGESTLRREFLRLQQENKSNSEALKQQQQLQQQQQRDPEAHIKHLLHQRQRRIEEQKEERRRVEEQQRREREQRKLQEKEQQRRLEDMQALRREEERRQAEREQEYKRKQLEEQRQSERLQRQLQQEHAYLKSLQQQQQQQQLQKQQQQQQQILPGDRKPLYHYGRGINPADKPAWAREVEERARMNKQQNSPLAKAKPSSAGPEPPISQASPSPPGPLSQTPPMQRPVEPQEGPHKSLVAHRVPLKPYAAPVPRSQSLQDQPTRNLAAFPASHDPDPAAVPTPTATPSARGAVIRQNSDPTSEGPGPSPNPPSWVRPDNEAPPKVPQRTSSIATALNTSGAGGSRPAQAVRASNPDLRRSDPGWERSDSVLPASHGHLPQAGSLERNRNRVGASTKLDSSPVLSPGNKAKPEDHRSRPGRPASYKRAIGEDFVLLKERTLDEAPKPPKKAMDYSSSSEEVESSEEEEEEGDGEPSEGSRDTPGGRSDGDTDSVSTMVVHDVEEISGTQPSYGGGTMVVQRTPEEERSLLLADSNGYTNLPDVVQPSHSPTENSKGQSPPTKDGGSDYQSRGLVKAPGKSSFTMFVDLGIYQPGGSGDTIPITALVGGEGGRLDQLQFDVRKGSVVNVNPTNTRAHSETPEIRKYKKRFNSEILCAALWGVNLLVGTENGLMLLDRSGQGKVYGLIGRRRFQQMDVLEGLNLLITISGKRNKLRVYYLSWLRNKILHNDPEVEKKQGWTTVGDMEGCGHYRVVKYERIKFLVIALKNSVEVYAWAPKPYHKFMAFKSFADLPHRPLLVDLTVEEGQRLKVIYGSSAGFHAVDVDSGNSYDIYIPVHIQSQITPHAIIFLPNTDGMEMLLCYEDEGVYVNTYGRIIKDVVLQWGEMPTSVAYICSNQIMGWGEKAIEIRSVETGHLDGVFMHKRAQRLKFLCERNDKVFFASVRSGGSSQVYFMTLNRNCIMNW
Chain of UniProt P56395 (P56395 whole entry): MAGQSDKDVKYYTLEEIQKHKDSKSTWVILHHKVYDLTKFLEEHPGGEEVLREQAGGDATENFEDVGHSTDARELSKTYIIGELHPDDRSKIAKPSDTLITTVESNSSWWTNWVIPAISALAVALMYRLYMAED
Chain of UniProt Q60737 (Q60737 whole entry): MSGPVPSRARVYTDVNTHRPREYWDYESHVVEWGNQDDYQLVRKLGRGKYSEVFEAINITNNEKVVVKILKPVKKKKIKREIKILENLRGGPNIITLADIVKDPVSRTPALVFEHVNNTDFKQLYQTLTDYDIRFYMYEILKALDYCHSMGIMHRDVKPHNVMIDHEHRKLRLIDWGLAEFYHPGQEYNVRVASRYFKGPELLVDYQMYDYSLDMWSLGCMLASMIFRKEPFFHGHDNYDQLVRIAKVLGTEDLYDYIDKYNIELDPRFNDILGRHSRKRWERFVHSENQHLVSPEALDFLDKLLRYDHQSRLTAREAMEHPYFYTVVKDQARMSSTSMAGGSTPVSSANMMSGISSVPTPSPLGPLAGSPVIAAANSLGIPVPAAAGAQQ
Chain of UniProt Q9QZD8 (Q9QZD8 whole entry): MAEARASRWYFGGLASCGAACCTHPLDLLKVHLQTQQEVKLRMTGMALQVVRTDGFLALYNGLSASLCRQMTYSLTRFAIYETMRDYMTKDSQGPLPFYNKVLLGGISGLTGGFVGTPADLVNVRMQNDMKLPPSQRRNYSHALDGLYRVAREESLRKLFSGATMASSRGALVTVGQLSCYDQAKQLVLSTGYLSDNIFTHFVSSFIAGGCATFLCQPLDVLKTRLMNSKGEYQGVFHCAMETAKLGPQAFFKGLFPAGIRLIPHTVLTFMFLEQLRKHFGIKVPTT
Chain of UniProt P31938 (P31938 whole entry): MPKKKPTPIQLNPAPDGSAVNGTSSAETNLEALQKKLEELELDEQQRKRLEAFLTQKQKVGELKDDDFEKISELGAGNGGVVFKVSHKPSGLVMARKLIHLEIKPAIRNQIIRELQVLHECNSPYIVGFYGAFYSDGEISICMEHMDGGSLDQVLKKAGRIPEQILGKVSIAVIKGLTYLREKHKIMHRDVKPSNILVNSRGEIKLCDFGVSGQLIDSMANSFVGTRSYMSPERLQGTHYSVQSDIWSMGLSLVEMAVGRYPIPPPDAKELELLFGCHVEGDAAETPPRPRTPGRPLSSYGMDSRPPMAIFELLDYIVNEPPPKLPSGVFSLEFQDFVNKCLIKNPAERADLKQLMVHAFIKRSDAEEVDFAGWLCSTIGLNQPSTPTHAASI
Chain of UniProt P37172 (P37172 whole entry): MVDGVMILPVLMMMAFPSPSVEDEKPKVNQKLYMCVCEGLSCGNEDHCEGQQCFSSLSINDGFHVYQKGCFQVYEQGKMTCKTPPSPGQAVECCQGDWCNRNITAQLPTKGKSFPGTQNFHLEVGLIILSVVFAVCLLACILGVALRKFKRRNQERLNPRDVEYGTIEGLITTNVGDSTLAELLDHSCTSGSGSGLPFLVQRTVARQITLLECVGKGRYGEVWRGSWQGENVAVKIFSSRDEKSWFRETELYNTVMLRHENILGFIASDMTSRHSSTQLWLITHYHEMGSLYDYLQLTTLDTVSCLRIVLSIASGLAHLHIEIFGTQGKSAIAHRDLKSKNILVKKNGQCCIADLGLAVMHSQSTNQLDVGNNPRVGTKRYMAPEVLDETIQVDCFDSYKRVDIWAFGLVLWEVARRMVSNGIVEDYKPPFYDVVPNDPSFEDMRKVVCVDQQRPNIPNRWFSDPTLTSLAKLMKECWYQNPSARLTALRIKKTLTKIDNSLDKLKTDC
Chain of UniProt Q9R233 (Q9R233 whole entry): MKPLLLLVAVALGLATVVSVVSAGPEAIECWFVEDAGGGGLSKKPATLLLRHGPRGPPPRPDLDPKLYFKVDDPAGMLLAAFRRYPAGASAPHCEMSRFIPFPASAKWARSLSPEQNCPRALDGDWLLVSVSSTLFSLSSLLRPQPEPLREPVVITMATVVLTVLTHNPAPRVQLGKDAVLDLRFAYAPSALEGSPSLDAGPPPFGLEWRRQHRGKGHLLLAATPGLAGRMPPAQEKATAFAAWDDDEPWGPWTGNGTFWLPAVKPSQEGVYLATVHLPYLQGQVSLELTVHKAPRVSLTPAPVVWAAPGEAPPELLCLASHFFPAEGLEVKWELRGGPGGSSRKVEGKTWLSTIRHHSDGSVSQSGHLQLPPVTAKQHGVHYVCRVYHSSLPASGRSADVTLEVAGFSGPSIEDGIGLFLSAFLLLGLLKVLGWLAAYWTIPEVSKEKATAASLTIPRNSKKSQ
Chain of UniProt Q6P9R2 (Q6P9R2 whole entry): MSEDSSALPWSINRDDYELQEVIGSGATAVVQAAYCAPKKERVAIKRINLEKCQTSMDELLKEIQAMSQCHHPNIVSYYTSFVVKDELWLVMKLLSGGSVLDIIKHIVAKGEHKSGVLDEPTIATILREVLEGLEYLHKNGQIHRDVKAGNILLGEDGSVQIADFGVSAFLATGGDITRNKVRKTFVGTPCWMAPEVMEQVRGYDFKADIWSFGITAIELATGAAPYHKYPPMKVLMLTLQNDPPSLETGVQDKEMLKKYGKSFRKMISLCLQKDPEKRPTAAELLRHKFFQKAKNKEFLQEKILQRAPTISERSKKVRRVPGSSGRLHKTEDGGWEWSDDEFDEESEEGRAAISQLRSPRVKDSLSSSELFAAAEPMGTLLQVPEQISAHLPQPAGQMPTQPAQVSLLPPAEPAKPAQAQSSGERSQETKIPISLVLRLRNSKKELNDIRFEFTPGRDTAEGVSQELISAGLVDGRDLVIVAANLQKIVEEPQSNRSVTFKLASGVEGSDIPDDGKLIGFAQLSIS
Chain of UniProt Q60648 (Q60648 whole entry): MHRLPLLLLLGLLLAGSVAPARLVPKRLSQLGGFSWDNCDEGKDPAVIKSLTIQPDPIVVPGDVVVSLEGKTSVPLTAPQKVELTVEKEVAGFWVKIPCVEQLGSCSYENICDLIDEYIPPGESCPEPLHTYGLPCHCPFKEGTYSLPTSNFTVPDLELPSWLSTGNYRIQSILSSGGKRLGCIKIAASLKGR

Compound in this test: CN[C@@H]1C[C@H]2O[C@@](C)([C@@H]1OC)n1c3ccccc3c3c4c(c5c6ccccc6n2c5c31)C(=O)NC4 [staurosporine]
Briefly: log2 fold change of tryptic peptide abundance, ligand vs vehicle (limited proteolysis) (log2 ratio); higher = more trypsin-susceptible (destabilized). To be noted: ligand concentration: 20 uM; sample: mouse liver crude lysate; replicate design: treated separately.
With “UniProt P56395 (peptide sequence: YYTLEEIQK, peptide start residue: 11)”, the log2 fold change was 0.367.
On to “UniProt Q8R1Q8 (peptide sequence: NIDLVYK, peptide start residue: 292)”, for which the log2 fold change worked out at 0.28.
Consider “UniProt Q60648 (peptide sequence: IQSILSSGGK, peptide start residue: 170)”, for which the log2 fold change was -0.484.
“UniProt Q61694 (peptide sequence: EIILNAHEEEHR, peptide start residue: 136)”: the log2 fold change is -0.448.
Regarding “UniProt Q6PDN3 (peptide sequence: VSDVYDIEER, peptide start residue: 1482)”, the log2 fold change is -1.2.
To “UniProt Q9WU79 (peptide sequence: ASGGASDGGFSAIK, peptide start residue: 220)” belongs 0.201; to “UniProt Q921S7 (peptide sequence: HFVPWLAR, peptide start residue: 65)”, 0.415; to “UniProt P37172 (peptide sequence: GSWQGENVAVK, peptide start residue: 225)”, -2.41.
Take “UniProt O35495 (peptide sequence: LADFGLAR, peptide start residue: 853)”: the log2 fold change is -1.69.
Then “UniProt O35099 (peptide sequence: YLHDNQIVHR, peptide start residue: 800)”, with -3.12; and “UniProt Q9JI10 (peptide sequence: AGNILLNTEGHAK, peptide start residue: 149)”, with -3.04.
For the target “UniProt Q5F2E8 (peptide sequence: AGNILLTEPGQVK, peptide start residue: 150)”, the log2 fold change was -2.13.
To “UniProt Q6P9R2 (peptide sequence: EVLEGLEYLHK, peptide start residue: 129)” belongs -0.823.
Consider “UniProt O35493 (peptide sequence: ILGPIPAHMIQK, peptide start residue: 392)”, for which the log2 fold change is -2.87.
Regarding “UniProt Q6ZQ89 (peptide sequence: FIHQECLVQWLK, peptide start residue: 34)”, the log2 fold change was found to be 0.572.
Then “UniProt Q99JP0 (peptide sequence: NVNTGELAAIK, peptide start residue: 35)”, with -1.82.
On to “UniProt Q9QZL0 (peptide sequence: DLKPSNILLDPELHAK, peptide start residue: 143)”, for which the log2 fold change was -1.1.
Take “UniProt Q9JM52 (peptide sequence: GNALKEDCIAYICR, peptide start residue: 122)”: the log2 fold change was -0.672.
To “UniProt O88451 (peptide sequence: LWDQTSSEVK, peptide start residue: 225)” belongs -0.709; to “UniProt Q8BRK8 (peptide sequence: DLKPENVLLDAQMNAK, peptide start residue: 139)”, -3.83.
Regarding “UniProt Q60737 (peptide sequence: VYTDVNTHRPR, peptide start residue: 11)”, the log2 fold change was found to be 0.264.
As for “UniProt Q9WV60 (peptide sequence: LCDSGELVAIKK, peptide start residue: 75)”, the log2 fold change is -4.12.
Take “UniProt Q9JLB2 (peptide sequence: DRFASAVPHTTR, peptide start residue: 505)”: the log2 fold change was 0.704.
As to “UniProt Q8C078 (peptide sequence: DIKPSNLLVGEDGHIK, peptide start residue: 312)”, the log2 fold change was -3.1.
To “UniProt Q9R233 (peptide sequence: GKGHLLLAATPGLAGR, peptide start residue: 215)” belongs -1.39; to “UniProt Q61831 (peptide sequence: DLKPSNIVVK, peptide start residue: 151)”, -1.06; to “UniProt Q9QZD8 (peptide sequence: MTGMALQVVR, peptide start residue: 43)”, 0.567.
“UniProt Q91VJ4 (peptide sequence: DTGHVYAMK, peptide start residue: 110)”: the log2 fold change is -3.23.
On to “UniProt P62717 (peptide sequence: AHSIQIMK, peptide start residue: 121)”, for which the log2 fold change came out at 0.267.
For “UniProt P70451 (peptide sequence: NCLVGENNTLK, peptide start residue: 690)”, the log2 fold change was -2.
Take “UniProt P31938 (peptide sequence: VSHKPSGLVMAR, peptide start residue: 85)”: the log2 fold change was -0.899.
